# D1 agonist – agonists of human D1 dopamine receptor; AID 504660; HEK293 T-REx D1 cells, calcium flux, agonist mode; actives 1% (n = 360,000); activation, % at 2 µM
#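 Agonism was scored from calcium flux recorded over 180 s (1 read/s) after pintool compound addition, following a 10-cycle baseline. Cells were inducible force-coupled HEK293 TREx D1, plated overnight at 30 C and loaded with no-wash calcium dye.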
# TRHR agonist – activates the human TRH receptor. P34981. TRHR cells, calcium flux fluo-8, FDSS agonist mode. activation, % at 2 µM. actives 0.18% (n = 360,000)
# Target sequence (P34981 whole entry, looked up): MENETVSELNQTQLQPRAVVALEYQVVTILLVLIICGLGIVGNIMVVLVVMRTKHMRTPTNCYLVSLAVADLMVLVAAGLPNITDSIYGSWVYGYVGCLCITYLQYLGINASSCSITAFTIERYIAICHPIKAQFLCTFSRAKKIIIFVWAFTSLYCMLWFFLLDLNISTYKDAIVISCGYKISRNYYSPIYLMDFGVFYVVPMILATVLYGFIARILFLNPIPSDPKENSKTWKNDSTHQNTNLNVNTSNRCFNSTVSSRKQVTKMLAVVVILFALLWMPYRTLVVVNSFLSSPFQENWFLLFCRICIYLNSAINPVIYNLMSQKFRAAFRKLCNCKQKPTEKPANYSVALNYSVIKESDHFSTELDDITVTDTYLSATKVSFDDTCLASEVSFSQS
#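 In this calcium-flux screen, cells bearing human TRHR are dye-loaded with fluo-8, baselined for 10 cycles, then exposed to library compounds; positive kinetic calcium responses during the agonist phase mark hits, with TRH as control.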
# TRHR enhancer – TRH receptor (human) allosteric enhancement; P34981; TRHR cells, fluo-8 calcium fluorescence, EC20 TRH enhancement; enhancement, % at 2 µM; actives 0.66% (n = 360,000); AID 493056; in the data active means enhancement above about 30%
#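 Enhancer read-out: after compound pinning and an initial kinetic agonist-mode read, an EC20 of TRH (10 nM final) was injected and fluo-8 calcium signal (Ex 480/Em 530) followed at 1 s/cycle for 100 cycles in TRHR-expressing cells.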
# D1 potentiator – potentiators of human D1 dopamine receptor. AID 504651. potentiation, % at 10 µM. P21728. HEK293 TREx D1 cells, calcium flux, dopamine EC20 potentiation. actives 0.036% (n = 360,000); in the data active means potentiation above about 30%
# Epigenetic reg – epigenetic control regulation, reporter derepression; Potency, µM (series often up to 53.9 µM), hits mostly activators; murine LDR cells, GFP reporter derepression, 30 h; actives 0.2% (n = 280,000); AID 1865; active means well fitted activation curve with a large enough effect; inconclusive means small, poorly fitted or top-dose-only effect; further: nearly all actives have a fitted effect of over 60% in size
#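 Derepression of a silenced CMV-GFP reporter in murine LDR cells is scored by enumerating GFP-positive cells with a laser-scanning microplate cytometer after 30 hours of treatment at 37 C.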
# D1 antag – human D1 dopamine receptor antagonism | activity change, negative = inhibition, % at 10 µM | HEK293 TREx D1 cells, calcium flux, dopamine EC80; stronger effect = lower value | actives 3.2% (n = 360,000); in the data active means activity change below about -30%
#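 Antagonism measured as reduced calcium response to an EC80 dopamine addition following 180 s compound pre-read; cells were inducible HEK293 Trex D1 plated overnight at 30 C, read kinetically at 1 cycle/sec.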
# Hits are given with their value; - = inactive; ? = inconclusive; . = not tested or not shown; [ ] = dose if it differs, or a comment. The list is not random: actives were taken first. Their share in the collection is about 4.6%. Unless noted, no stated cut-off is given here; in the data, active means activation above about 30%; inactive means the rest.
SMILES,D1 agonist,TRHR agonist,TRHR enhancer,D1 potentiator,Epigenetic reg,D1 antag
CN(c1ccccc1)S(=O)(=O)c1cccc(NC(=O)c2cc(=O)c3ccccc3o2)c1,-,-,-,-,-,-33.9
COc1ccc(NC(=O)Cn2c(=O)n(Cc3ccccc3)c(=O)c3oc4ccccc4c32)cc1Cl,-,-,-,-,-,-
CC(=O)Nc1ccc(Nc2cc(-c3ccccc3)nc3ncnn23)cc1,-,-,38.0,-,-,-
S=C(Nc1ccccc1)Nc1ccc2cn[nH]c2c1,-,-,-,-,-,-
COC(=O)c1ccc(NC(=O)n2ncc3c(C)cccc32)cc1,-,-,-,-,-,-70
COc1ccc(CCNC(=S)N2CCC(C(=O)c3ccc(F)cc3)CC2)cc1OC,-,-,-,-,-,-43.9
Cc1ccc2c(C(=O)CN3CCC4(CC3)OCCO4)c(C)[nH]c2c1,-,-,-,-,-,-
CC(OC(=O)c1cccc(S(=O)(=O)Nc2cccc(C(F)(F)F)c2)c1)C(=O)Nc1ccc2c(c1)OCCO2 (centres undefined),-,-,-,-,-,-36.1
Cc1ccnc(NC(=O)CCC(=O)N(CC(=O)NC2CCCCC2)c2cccc(C)c2C)c1,-,-,-,-,-,-42.4
CCNC(=S)N1CCN(S(=O)(=O)/C=C/c2ccccc2)CC1,-,-,40,-,.,-
Cc1cc(NC(=O)c2c(-c3c(Cl)cccc3Cl)noc2C)n(C)n1,-,-,-,-,-,-50.0
O=c1c2ccccc2sn1-c1ccc(F)cc1,65,-,-,-,.,-44
C#CCOc1c(Cl)cc(/C=N/O)cc1OC,-,-,-,-,-,-62
COc1cccc(N(CC(=O)NC2CCCCC2)C(=O)c2snc(C(N)=O)c2N)c1,-,-,-,-,.,-35.1
COc1cc(C(CCN2CCN(c3ccccc3)CC2)c2c(OC)cc(OC)c3c(C)cc(=O)oc23)cc(OC)c1OC (centres undefined),-,-,-,-,-,-81
Cc1ccc(NC(=O)CSc2nc3c(oc4ccccc43)c(=O)n2Cc2ccco2)cc1F,-,-,-,-,-,-
CCOc1ccc(N2CC(c3nc4ccccc4n3CCCOc3ccccc3OC)CC2=O)cc1 (centres undefined),-,-,-,-,-,-
CCN1C(=O)C(CC(=O)Nc2ccc(OC)cc2)N(CCc2ccc(F)cc2)C1=S (centres undefined),-,-,-,-,-,-
Cc1c(Cl)cccc1NC(=O)CC(c1ccc(F)cc1)N1Cc2ccccc2C1=O (centres undefined),-,-,-,-,-,-
CC(=O)N1CCc2cc(Br)cc(S(=O)(=O)CCC(=O)N3CCN(c4ccccc4)CC3)c21,-,-,-,-,-,-
S=c1[nH]nc(COc2ccccc2)n1/N=C/c1ccccc1Br,-,-,-,-,.,-
CCc1ccc(/C=C2\Oc3c(ccc(O)c3CN3CCN(C)CC3)C2=O)cc1,-,-,-,-,-,-
Cc1cc(F)ccc1S(=O)(=O)N1CCCOC1CNC(=O)C(=O)NCCc1ccccc1 (centres undefined),-,-,-,-,.,-34
O=C(COC(=O)CCc1nc2ccccc2c(=O)[nH]1)Nc1ccccc1Cl,-,-,-,-,-,-41
CCCc1cc(C(=O)Nc2cccc([N+](=O)[O-])c2)cs1,-,-,-,-,.,-32.2
SMILES,D1 agonist,TRHR agonist,TRHR enhancer,D1 potentiator,Epigenetic reg,D1 antag
CCOc1ccc(C(=O)N2CC(=O)Nc3ccc(C)cc3C2c2ccc(F)cc2)cc1OCC (centres undefined),-,-,-,-,-,-
OC(CC#CCN1CCOCC1)(c1ccccc1)c1ccccc1,-,-,-,-,.,-31
COc1cccc(-n2c(=O)c3sc4ccccc4c3n(CC(=O)Nc3ccccc3OC)c2=O)c1,-,-,-,-,-,-
COC(=O)c1sc(N)c(C(=O)OC)c1COC(=O)[C@@H](NS(=O)(=O)c1cccc(Cl)c1)C(C)C,-,-,-,-,-,-
CCN1CCN(c2ccc(S(=O)(=O)N3CCCCC3)cc2NC(=O)Cc2ccc(OC)cc2)CC1,44,-,-,-,.,-31
O=C(NCCc1ccc(Cl)cc1)c1ccc2c(c1)OCCO2,-,-,-,-,.,-36.7
COc1ccc(NC(=O)N(Cc2ccco2)C2CCN(C(C)=O)CC2)c(OC)c1,-,-,-,-,-,-
COC(=O)c1cc(-c2ccc(S(=O)(=O)N3CCCC(C)C3)cc2)c(C(F)(F)F)s1 (centres undefined),-,-,-,-,-,-41
COc1cccc(CCNC(=O)c2ccc(Cn3c(SCc4ccccc4)nc4cccnc43)cc2)c1,-,-,-,-,-,-
NC(=S)c1ccc[n+]([C@@H]2O[C@@H](COP(=O)([O-])OP(=O)(O)OC[C@H]3O[C@@H](n4cnc5c(N)ncnc54)[C@H](OP(=O)(O)O)[C@H]3O)C(O)C2O)c1 (some centres undefined),.,.,.,.,-,.
CCc1ccccc1NC(=O)CN1C(=O)COc2ccc(S(=O)(=O)Nc3ccccc3)cc21,-,-,-,-,-,-
O=C(Nc1cccc(F)c1)Nc1cccc(Cl)c1,-,-,-,-,.,-53.4
CC1CCc2[nH]nc(C(=O)O)c2C1 (centres undefined),-,-,-,-,-,-47
Cc1cc(C)cc(NC(=O)N2CCC(CN3CCCCCC3)CC2)c1,-,-,-,-,-,-
CN(Cc1ccccc1)c1ncnc2c1nnn2C,-,-,-,-,-,.
CCC(=O)N(CCC(c1ccccc1)c1ccc2c(c1)OCO2)Cc1ccc(OC(C)C)cc1 (centres undefined),-,-,-,-,-,-53
Cc1ccc(NC(=S)NCc2cccs2)cc1,-,-,-,-,-,-
CCN(CCCNC(=O)C1CCN(S(=O)(=O)N2CCC3(CC2)OCCO3)CC1)c1ccccc1,-,-,-,-,-,-
CCN1CCN(c2ccc(S(=O)(=O)N3CCOCC3)cc2NC(=O)c2cc(Cl)nc3ccccc23)CC1,-,-,-,-,.,-33
CCCN1C(C(=O)c2ccccc2)=C(OC(=O)C(C)(C)C)c2ccccc2S1(=O)=O,-,-,-,-,-,-
CC(C)(C)c1ccc(C(=O)NC2(C(F)(F)F)C(=O)Nc3c2c(=O)[nH]c(=O)n3-c2ccccc2)cc1 (centres undefined),-,-,-,-,-,-
COc1ccc(Br)c(C(=O)Nc2cc3c(cc2N2CCCCC2)n(C)c(=O)c(=O)n3C)c1,-,-,-,-,-,-
CCOC(=O)CN(Cc1sccc1C)C(=O)Nc1cccc(OC)c1,-,-,-,-,-,-37
Cc1ccc(NC2=NC3(CCCCC3)N=C(N)N2)c(C)c1,-,-,-,-,-,-66
COc1ccc(C(=O)NC2CC2)cc1OC1CCN(Cc2cnn(C)c2C)CC1,-,-,-,-,.,-
COc1ccc(CNC(=O)C2CCN(S(=O)(=O)c3ccc(F)cc3)CC2)cc1,-,-,-,-,-,-

# From PubChem BioAssay
